Hit rate of the full screen: of about 5,700 compounds, about 85 (1%) were called active. The sample holds actives, similar compounds and a random draw of the others, so the mix is not that of the screen. No stated cut-off is given here; in the data, active means p53-positive nuclei above about 36% (passing the limit was not always enough); inactive means the rest.
What was measured:
[1] = nuclear p53 accumulation, HPV+ cells – imaging, p53-positive nuclei imaging, 24 h, 48 h (AID 1508601); conditions: 24/48 h
[2] = biological target: Cellular tumor antigen p53 (Homo sapiens) (UniProt P04637); assay: as above; conditions: 24/48 h, stronger effect = higher value
[3] = measured here: cell number at 24 h, concentration not given here
[4] = measured here: cell number at 48 h, concentration not given here
[5] = measured here: p53 positive nuclei at 24 h, concentration not given here
[6] = measured here: cell number at 24 h, Library stock concentration: 80 uM
[7] = measured here: cell number at 24 h, Library stock concentration: 400 uM
[8] = measured here: cell number at 24 h, Library stock concentration: 2 mM
[9] = measured here: cell number at 24 h, Library stock concentration: 10 mM
[10] = measured here: cell number at 48 h, Library stock concentration: 80 uM
[11] = measured here: cell number at 48 h, Library stock concentration: 400 uM
[12] = measured here: cell number at 48 h, Library stock concentration: 2 mM
[13] = measured here: cell number at 48 h, Library stock concentration: 10 mM
[14] = Library stock concentration: 80 uM
[15] = Library stock concentration: 400 uM
[16] = Library stock concentration: 2 mM
[17] = Library stock concentration: 10 mM
[18] = measured here: p53 positive nuclei at 24 h, Library stock concentration: 80 uM
[19] = measured here: p53 positive nuclei at 24 h, Library stock concentration: 400 uM
[20] = measured here: p53 positive nuclei at 24 h, Library stock concentration: 2 mM
[21] = measured here: p53 positive nuclei at 24 h, Library stock concentration: 10 mM

Cellular tumor antigen p53 (Homo sapiens), sequence (P04637 whole entry, looked up): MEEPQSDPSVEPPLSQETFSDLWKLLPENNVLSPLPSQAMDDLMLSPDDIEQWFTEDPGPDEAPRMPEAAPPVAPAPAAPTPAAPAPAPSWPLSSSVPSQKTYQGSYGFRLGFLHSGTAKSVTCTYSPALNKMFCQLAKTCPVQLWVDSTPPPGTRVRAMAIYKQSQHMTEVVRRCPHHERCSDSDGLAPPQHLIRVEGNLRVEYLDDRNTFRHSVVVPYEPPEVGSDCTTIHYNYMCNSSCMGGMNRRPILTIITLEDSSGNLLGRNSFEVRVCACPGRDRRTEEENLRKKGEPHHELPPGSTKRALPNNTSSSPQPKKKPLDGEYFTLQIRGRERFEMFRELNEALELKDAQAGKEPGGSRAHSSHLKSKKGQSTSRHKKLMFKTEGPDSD

COc1nccnc1-c1ccc2c(c1)OCO2
nuclei count, normalised [1, 3]: 115% | nuclei count, normalised [1, 4]: 114% | p53-positive nuclei, normalised ([2]; concentration not given here): -0.145% (inactive) | p53-positive nuclei, normalised [2, 5]: -0.0884%

c1nc(-c2ccc3c(c2)OCCO3)c2sccc2n1
nuclei count, normalised [1, 3]: 74.2% | nuclei count, normalised [1, 4]: 38.4% | p53-positive nuclei, normalised ([2]; concentration not given here): 68.7% (active) | p53-positive nuclei, normalised [2, 5]: 3%

NC(=O)c1ccc(-c2nc(-c3ccc4c(c3)OCCO4)c(-c3ccccn3)[nH]2)cc1
nuclei count, normalised [1, 6]: 108% | nuclei count, normalised [1, 7]: 108% | nuclei count, normalised [1, 8]: 103% | nuclei count, normalised [1, 9]: 105% | nuclei count, normalised [1, 3]: 114% | nuclei count, normalised [1, 10]: 111% | nuclei count, normalised [1, 11]: 111% | nuclei count, normalised [1, 12]: 103% | nuclei count, normalised [1, 13]: 99.9% | nuclei count, normalised [1, 4]: 116% | p53-positive nuclei, normalised [2, 14]: 0.102% (inactive) | p53-positive nuclei, normalised [2, 15]: 0.159% (inactive) | p53-positive nuclei, normalised [2, 16]: -0.0937% (inactive) | p53-positive nuclei, normalised [2, 17]: 0.066% (inactive) | p53-positive nuclei, normalised ([2]; concentration not given here): -0.0133% (inactive) | p53-positive nuclei, normalised [2, 18]: -0.0114% | p53-positive nuclei, normalised [2, 19]: 0.0817% | p53-positive nuclei, normalised [2, 20]: -0.00675% | p53-positive nuclei, normalised [2, 21]: 0.138% | p53-positive nuclei, normalised [2, 5]: -0.0284%

CC=C1NC(=O)C2CSSCCC=CC(CC(=O)NC(C(C)C)C(=O)N2)OC(=O)C(C(C)C)NC1=O (centres undefined)
nuclei count, normalised ([1]; measured here: cell number at 24 h, Library stock concentration: 3.33 mM): 45.3% | nuclei count, normalised ([1]; measured here: cell number at 48 h, Library stock concentration: 3.33 mM): 13.5% | p53-positive nuclei, normalised ([2]; Library stock concentration: 3.33 mM): 138% (active) | p53-positive nuclei, normalised ([2]; measured here: p53 positive nuclei at 24 h, Library stock concentration: 3.33 mM): 79.1%

OC1CCC(Nc2ncc3nc(Nc4c(F)cc(F)cc4F)n(C4CCOC4)c3n2)CC1 (centres undefined)
nuclei count, normalised [1, 6]: 108% | nuclei count, normalised [1, 7]: 111% | nuclei count, normalised [1, 8]: 106% | nuclei count, normalised [1, 9]: 114% | nuclei count, normalised [1, 10]: 111% | nuclei count, normalised [1, 11]: 111% | nuclei count, normalised [1, 12]: 112% | nuclei count, normalised [1, 13]: 113% | p53-positive nuclei, normalised [2, 14]: 0.0644% (inactive) | p53-positive nuclei, normalised [2, 15]: -0.0934% (inactive) | p53-positive nuclei, normalised [2, 16]: -0.0819% (inactive) | p53-positive nuclei, normalised [2, 17]: -0.265% (inactive) | p53-positive nuclei, normalised [2, 18]: 0.0898% | p53-positive nuclei, normalised [2, 19]: -0.0608% | p53-positive nuclei, normalised [2, 20]: -0.051% | p53-positive nuclei, normalised [2, 21]: -0.0545%

O=C1SC(=Cc2ccc(OCc3cccc(B(O)O)c3)cc2)C(=O)N1Cc1ccc(F)cc1
nuclei count, normalised [1, 6]: 110% | nuclei count, normalised [1, 7]: 108% | nuclei count, normalised [1, 8]: 110% | nuclei count, normalised [1, 9]: 110% | nuclei count, normalised [1, 10]: 102% | nuclei count, normalised [1, 11]: 102% | nuclei count, normalised [1, 12]: 109% | nuclei count, normalised [1, 13]: 113% | p53-positive nuclei, normalised [2, 14]: 0.073% (inactive) | p53-positive nuclei, normalised [2, 15]: 0.243% (inactive) | p53-positive nuclei, normalised [2, 16]: 0.131% (inactive) | p53-positive nuclei, normalised [2, 17]: -0.221% (inactive) | p53-positive nuclei, normalised [2, 18]: 0.0618% | p53-positive nuclei, normalised [2, 19]: 0.065% | p53-positive nuclei, normalised [2, 20]: 0.123% | p53-positive nuclei, normalised [2, 21]: -0.0586%

CCN(CC)c1ccc(C=NNC(=O)c2ccc(O)cc2)cc1
nuclei count, normalised ([1]; measured here: cell number at 24 h, Library stock concentration: 46 uM): 111% | nuclei count, normalised ([1]; measured here: cell number at 24 h, Library stock concentration: 278 uM): 117% | nuclei count, normalised ([1]; measured here: cell number at 24 h, Library stock concentration: 1.67 mM): 121% | nuclei count, normalised [1, 9]: 79.3% | nuclei count, normalised ([1]; measured here: cell number at 48 h, Library stock concentration: 46 uM): 116% | nuclei count, normalised ([1]; measured here: cell number at 48 h, Library stock concentration: 278 uM): 118% | nuclei count, normalised ([1]; measured here: cell number at 48 h, Library stock concentration: 1.67 mM): 118% | nuclei count, normalised [1, 13]: 83.6% | p53-positive nuclei, normalised ([2]; Library stock concentration: 46 uM): -0.325% (inactive) | p53-positive nuclei, normalised ([2]; Library stock concentration: 278 uM): -0.186% (inactive) | p53-positive nuclei, normalised ([2]; Library stock concentration: 1.67 mM): -0.0464% (inactive) | p53-positive nuclei, normalised [2, 17]: 1.02% (inactive) | p53-positive nuclei, normalised ([2]; measured here: p53 positive nuclei at 24 h, Library stock concentration: 46 uM): -0.151% | p53-positive nuclei, normalised ([2]; measured here: p53 positive nuclei at 24 h, Library stock concentration: 278 uM): -0.0898% | p53-positive nuclei, normalised ([2]; measured here: p53 positive nuclei at 24 h, Library stock concentration: 1.67 mM): 0.0252% | p53-positive nuclei, normalised [2, 21]: 0.906%

Nc1ccc(C(=O)O)c(O)c1 (tested in a mixture with another compound)
nuclei count, normalised [1, 3]: 95.8% | nuclei count, normalised [1, 4]: 101% | p53-positive nuclei, normalised ([2]; concentration not given here): 0.284% (inactive) | p53-positive nuclei, normalised [2, 5]: 0.00463%

CCC(C)C(NC(=O)C(C(C)CC)N(C)C(C)=O)C(=O)NC(C(=O)NC(CC(C)C)C(=O)[C@@]1(C)CO1)C(C)O (some centres undefined)
nuclei count, normalised [1, 6]: 52.8% | nuclei count, normalised [1, 7]: 48.9% | nuclei count, normalised [1, 8]: 47.9% | nuclei count, normalised [1, 9]: 45.3% | nuclei count, normalised [1, 10]: 41.4% | nuclei count, normalised [1, 11]: 39.9% | nuclei count, normalised [1, 12]: 38.3% | nuclei count, normalised [1, 13]: 35.1% | p53-positive nuclei, normalised [2, 14]: 104% (active) | p53-positive nuclei, normalised [2, 15]: 100% (active) | p53-positive nuclei, normalised [2, 16]: 107% (active) | p53-positive nuclei, normalised [2, 17]: 106% (active) | p53-positive nuclei, normalised [2, 18]: 124% | p53-positive nuclei, normalised [2, 19]: 125% | p53-positive nuclei, normalised [2, 20]: 127% | p53-positive nuclei, normalised [2, 21]: 125%

CC(=O)N[C@@H](CC(C)C)C(=O)N1CCC(n2cc(C(C)(C)N)nn2)CC1
nuclei count, normalised [1, 3]: 104% | nuclei count, normalised [1, 4]: 109% | p53-positive nuclei, normalised ([2]; concentration not given here): -0.0832% (inactive) | p53-positive nuclei, normalised [2, 5]: 0.155%
